According to PubChem BioAssay (EPA / NIEHS):
“And” between values parts separate entries of the source, which are not always exact repeats. Equal values may be shown once. The source made the active and inactive calls. The calls were made as follows: active = hit-call score of the fitted dose curve at least 0.9, where 1 is the maximum; inconclusive = response in the unintended direction; inactive = score below 0.9.

These compounds were tested against Estrogen receptor beta (Homo sapiens) (UniProt Q92731) (assay: OT_ER_ERbERb_1440: Odyssey Thera (OT) 24-hour HEK293T Protein-Complementation Assay for Estrogen Receptor-beta/-beta Homodimer (AID 2283380);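 also: scored as signal increase over DMSO baseline for both agonists and antagonists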).
Estrogen receptor beta (Homo sapiens), sequence (Q92731 whole entry, looked up, the tested form may be a part): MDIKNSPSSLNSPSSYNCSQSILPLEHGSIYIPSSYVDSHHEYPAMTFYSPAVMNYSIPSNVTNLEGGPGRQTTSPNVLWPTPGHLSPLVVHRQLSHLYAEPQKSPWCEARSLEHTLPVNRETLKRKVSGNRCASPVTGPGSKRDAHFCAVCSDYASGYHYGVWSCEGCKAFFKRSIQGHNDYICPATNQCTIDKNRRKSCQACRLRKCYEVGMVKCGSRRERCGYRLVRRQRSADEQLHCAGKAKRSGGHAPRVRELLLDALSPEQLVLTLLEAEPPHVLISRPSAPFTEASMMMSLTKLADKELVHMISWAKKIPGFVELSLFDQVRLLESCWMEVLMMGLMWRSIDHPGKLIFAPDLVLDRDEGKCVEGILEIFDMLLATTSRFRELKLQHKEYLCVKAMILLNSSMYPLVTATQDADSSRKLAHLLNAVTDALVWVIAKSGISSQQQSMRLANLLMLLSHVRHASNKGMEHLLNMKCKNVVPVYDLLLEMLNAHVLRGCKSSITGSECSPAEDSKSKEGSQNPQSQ
Description: OT_ER_ERbERb_1440 is a cell-based assay that uses HEK293T, a human kidney cell line, with measurements taken at 24 hours after chemical dosing in a 384-well plate.OT_ER_ERbERb_1440 is one of one assay component(s) measured or calculated from the OT_ER_ERbERb_1440 assay. It is designed to make measurements of protein fragment complementation, a form of binding reporter, as detected with fluorescence intensity signals by Protein-fragment Complementation technology.Data from the assay component OT_ER_ERbERb_1440 was analyzed into 1 assay endpoint. This assay endpoint, OT_ER_ERbERb_1440, was analyzed in the positive analysis fitting direction relative to DMSO as the negative control and baseline of activity. Using a type of binding reporter, measures of receptor for gain-of-signal activity can be used to understand the binding at the pathway-level as they relate to the gene ESR2. Furthermore, this assay endpoint can be referred to as a primary readout, because the performed assay has only produced 1 assay endpoint. To generalize the intended target to other relatable targets, this assay endpoint is annotated to the nuclear receptor intended target family, where the subfamily is steroidal.
Protein-fragment complementation assay, or PCA, is a method for the identification and quantification of protein-protein interactions. In the PCA, the proteins of interest ("bait" and "prey") are each covalently linked to fragments of a third protein (e.g. DHFR, which acts as a "reporter"). Interaction between the bait and the prey proteins brings the fragments of the reporter protein in close proximity to allow them to form a functional reporter protein whose activity can be measured. The OT ER beta / ER beta assay is a homodimer PCA of the ligand binding domain (LBD; amino acids 310-547) of human ER beta stably expressed in HEK293T cells. […] Cells are fixed in 4 percent formaldehyde and stained with Draq5 (BioStatus) to identify cells prior to signal detection. Fluorescent signal in the basal state of the assay is very low and is primarily punctuate and cytoplasmic. Modulation of this assay is quantified as an increase in mean fluorescence intensity in the nucleus (for agonists) or in the nucleus and cytoplasm (antagonists) relative to vehicle controls, and can be quantified on a high content imaging device or a laser scanning cytometer. The latter instrument is favored for this assay because of the rapid mode of data acquisition, the ability to acquire data from the entire cell population in a well (as opposed to a fraction of the well on the high content devices) and the larger dynamic range typically achieved with this instrument. To assess sensitivity of the ER beta/ER beta LBD assay to ligand, cells were treated with the ER agonist 17- beta-estradiol (E2) in 10-point concentration- response format for 24 hours and monitored response on a laser scanning plate cytometer (Acumen eX3; TTP Lab Tech).

SMILES	outcome	AC50
CCNc1nc(Cl)nc(NCC)n1	inactive	
COC(=O)N(OC)c1ccccc1COc1ccn(-c2ccc(Cl)cc2)n1	inactive	
CCCN(CCC)c1c([N+](=O)[O-])cc(S(N)(=O)=O)cc1[N+](=O)[O-]	inactive	
COc1nc(NC(C)C)nc(NC(C)C)n1	inactive	
CCNc1nc(Cl)nc(NC(C)C)n1	inactive	
COc1cnc(OC)n2nc(NS(=O)(=O)c3c(OCC(F)F)cccc3C(F)(F)F)nc12	inactive	
COc1ccc(C(c2ccc(OC)cc2)C(Cl)(Cl)Cl)cc1		4.01 µM (active) and 3.74 µM (active) and 3.97 µM (active)
CO/C=C(/C(=O)OC)c1ccccc1Oc1cc(Oc2ccccc2C#N)ncn1	inactive	
Fc1ccc(Oc2ccnc3cc(Cl)cc(Cl)c23)cc1	inactive	
CC1=C(C(=O)Nc2ccccc2)SCCO1	inactive	
CCCCNC(=O)OCC#CI	inactive	
N#Cc1nn(-c2c(Cl)cc(C(F)(F)F)cc2Cl)c(N)c1S(=O)C(F)(F)F (configuration not stated)	inactive	
CCCCNC(=O)n1c(NC(=O)OC)nc2ccccc21	inactive	
CNC(=S)S	inactive	
CCCCOC(=O)c1ccccc1C(=O)OCCCC		33.4 µM (active) and 37.5 µM (active) and 31.9 µM (active)
COC(=O)c1ccccc1C(=O)OC	inactive	
CN(C)C(=S)SSC(=S)N(C)C	inactive	
COP(=S)(OC)Oc1nc(Cl)c(Cl)cc1Cl	inactive	
C#CCOS(=O)OC1CCCCC1Oc1ccc(C(C)(C)C)cc1 (configuration not stated)	inactive	

SMILES	outcome	AC50
COP(N)(=O)SC (configuration not stated)	inactive	
CC(C)C1(C)N=C(c2nc3ccccc3cc2C(=O)O)NC1=O (configuration not stated)	inactive	
OC(c1ccc(Cl)cc1)(c1cncnc1)c1ccccc1Cl (configuration not stated)	inactive	
CC(C)Oc1cc(-n2nc(C(C)(C)C)oc2=O)c(Cl)cc1Cl	inactive	
COC(=O)C=C(C)OP(=O)(OC)OC	inactive	
N#CC(CCc1ccc(Cl)cc1)(Cn1cncn1)c1ccccc1 (configuration not stated)	inactive	
COC(=O)C(C)Oc1ccc(Oc2ccc(Cl)cc2Cl)cc1 (configuration not stated)	inactive	
Cc1ccc(-c2c(Cl)nc(C#N)n2S(=O)(=O)N(C)C)cc1	inactive	
CS/C(C)=N/OC(=O)N(C)SN(C)C(=O)O/N=C(\C)SC	inactive	
Oc1ccccc1-c1ccccc1	inactive	
CCCCC(CC)COC(=O)c1ccccc1C(=O)OCC(CC)CCCC (configuration not stated)	inactive	
CC1COC(Cn2cncn2)(c2ccc(Oc3ccc(Cl)cc3)cc2Cl)O1 (configuration not stated)	inactive	
CCOP(=S)(OCC)SCn1c(=O)oc2cc(Cl)ccc21	inactive	
CC(C)(C)c1ccc(CSc2cnn(C(C)(C)C)c(=O)c2Cl)cc1	inactive	
CCOc1cc(Oc2ccc(C(F)(F)F)cc2Cl)ccc1[N+](=O)[O-]	inactive	
CCc1nn(C)c(C(=O)NCc2ccc(C(C)(C)C)cc2)c1Cl	inactive	
Cc1c(F)c(F)c(COC(=O)C2C(/C=C(\Cl)C(F)(F)F)C2(C)C)c(F)c1F (configuration not stated)	inactive	
C=CC1(C)OC(=O)N(c2cc(Cl)cc(Cl)c2)C1=O (configuration not stated)	inactive	
